Experimental data: PubChem BioAssay AID488802 (Broad Institute, 2010)
Potency and affinity values are given separately. The source made the active and inactive calls. Where a call stands in place of a potency, no number is given. No rule for the calls is given here.

assay: single-agent growth inhibition of C. albicans, dose response, counter-screen for antifungal drug resistance project, C. albicans CaCi-2, dry powder (AID 488802); conditions: C. albicans CaCi-2 (fluconazole-resistant clinical isolate) growth, no fluconazole, Alamar Blue, 48 h; series mostly up to 26 µM

Compound | outcome | activity change, negative = inhibition
O=C(Cn1nc(C(=O)N2CCCCC2)c2ccccc21)N1CCOCC1 | inactive | –
O=C(c1csc2ccccc12)N1CCN(c2ccnc3cc(Cl)ccc23)CC1 | inactive | –
O=C(c1cccs1)N1CCN(c2ccnc3cc(Cl)ccc23)CC1 | inactive | –
O=C(Cn1c2ccccc2c2nc3n(c(=O)c21)CCCS3)c1ccc(F)cc1 | inactive | –
COc1ccc(OC)c2c(C)cc(N3CCN(C(=O)c4ccc(Cl)cc4)CC3)nc12 | inactive | –
c1ccc(-c2n[nH]c3ccccc23)cc1 | inactive | –
COC(=O)Cn1nc(-c2ccccc2)c2cc(Cl)ccc21 | inactive | –
O=C(Cn1c2ccccc2c2nc3n(c(=O)c21)CCS3)NCCc1ccc(Cl)cc1 | inactive | –
O=C(Cn1nc(-c2ccccc2)c2ccccc21)NCc1ccc(Cl)cc1 | inactive | –
O=S(=O)(c1ccc(Cl)cc1)N1CCN(c2ccnc3cc(Cl)ccc23)CC1 | inactive | –
CCCNC(=O)Cn1nc(-c2ccccc2)c2ccccc21 | inactive | –
O=C(C1CC1)N1CCN(c2ccnc3cc(Cl)ccc23)CC1 | inactive | –
CC1CCN(C(=O)Cn2c3ccc(F)cc3c3nc4n(c(=O)c32)CCCS4)CC1 | inactive | –
O=C(Cn1nc(-c2ccccc2)c2cc(Cl)ccc21)N1CCOCC1 | inactive | –
COC(=O)Cn1nc(-c2ccc(Cl)cc2)c2ccccc21 | inactive | –
O=C(c1ccc(Cl)cc1)N1CCN(c2ccccn2)CC1 | inactive | –
COC(=O)Cn1nc(C)c2ccccc21 | inactive | –
CCOC(=O)c1nn(Cc2ccc(Cl)cc2)c2ccccc12 | inactive | –

Compound | outcome | activity change, negative = inhibition
O=c1c2[nH]c3ccccc3c2nc2n1CCS2 | inactive | –
COC(=O)Cn1nc(-c2ccccc2)c2ccccc21 | inactive | –
O=C(Nc1ccc(C(F)(F)F)cc1)N1CCN(c2ccnc3cc(Cl)ccc23)CC1 | inactive | –
O=C(c1ccc(Cl)cc1)N1CCN(c2ccc(Cl)cc2)CC1 | inactive | –
CNC(=O)Cn1nc(-c2ccccc2)c2ccccc21 | inactive | –
O=C(O)c1c2ccccc2nn1Cc1ccc(Cl)cc1 | inactive | –
O=C(Cn1c2ccccc2c2nc3n(c(=O)c21)CCS3)N1CCCC1 | inactive | –
O=C(c1ccccc1)N1CCN(c2ccnc3cc(Cl)ccc23)CC1 | inactive | –
O=C(Cn1nc(-c2ccccc2)c2ccccc21)N1CCc2ccccc2C1 | inactive | –
COc1ccc2c(c1)c1nc3n(c(=O)c1n2CC(=O)N1CCC(C)CC1)CCS3 | – | 13.5% [at 2.6 µM] (inactive)
COC(=O)Cn1nc(-c2ccc(C)cc2)c2ccccc21 | inactive | –
O=C(c1ccc(Cl)cc1)N1CCN(c2cc(C(F)(F)F)nc3ccccc23)CC1 | inactive | –
O=C(O)c1nn(Cc2ccc(Cl)cc2)c2ccccc12 | inactive | –
CCOC(=O)c1c2ccccc2nn1Cc1ccc(Cl)cc1 | inactive | –
CCCCNC(=O)N1CCN(c2ccnc3cc(Cl)ccc23)CC1 | inactive | –
CCN(CC)C(=O)Cn1c2ccccc2c2nc3n(c(=O)c21)CCS3 | inactive | –
COc1ccc2c(c1)c1nc3n(c(=O)c1n2CC(=O)N1CCC(Cc2ccccc2)CC1)CCS3 | inactive | –
